According to ChEMBL document CHEMBL1157539, “Thousands of chemical starting points for antimalarial lead identification” (Nature, 2010):

Assays:
Format in all cases: functional
[1] = system: Plasmodium falciparum; test: GSK_TCMDC: Inhibition of Plasmodium falciparum 3D7 in whole red blood cells, using parasite LDH activity as an index of growth. Test compounds present at 2uM
[2] = system: Plasmodium falciparum; test: GSK_TCMDC: Inhibition of Plasmodium falciparum Dd2 in whole red blood cells, using parasite LDH activity as an index of growth. Test compounds present at 2uM
[3] = system: HepG2; test: GSK_TCMDC: Percent inhibition of human HepG2 cell line. Test compounds present at 10uM.

| Compound | Inhibition [1] [%] | Inhibition [2] [%] | Inhibition [3] [%] |
| --- | --- | --- | --- |
| Clc1ccc(Nc2nc3nonc3nc2Nc2ccc(Cl)c(Cl)c2)cc1 | 99 | 92 | 75 |
| COc1cc2nc(N3CCC(CNC(=O)c4ccc(-c5ccc(C(=O)N(C)C)cc5OCCN(C)C)cc4)CC3)nc(N)c2cc1OC | 95 | 0 | 0 |
| Cc1sc2cc(Cl)cc(Cl)c2c1S(=O)(=O)Nc1ccc2nccc(N3CCNCC3)c2c1.Cl | 100 | 99 | 24 |
| COc1cc(Nc2nccc(-c3c(-c4cccc(NC(=O)c5c(F)cccc5F)c4)nn4ccccc34)n2)cc(OC)c1OC | 98 | 98 | 74 |
| CNC(=O)/C=C/c1cc(NC(=O)Nc2cc(C)nc3c(F)cccc23)ccc1OC | 98 | 70 | 0 |
| Cc1cccc(Cl)c1S(=O)(=O)N1CCCCC(c2ccc(C(F)(F)F)cc2)=N1 | 100 | 100 | 5 |
| Cl.O=C(Nc1ccc(C2=NC3CCCCC3N2)cc1)Nc1ccc(C2=NC3CCCCC3N2)cc1 (stereo not given) | 88 | 76 | 7 |
| COCCN1CCC(CN(C)CC(C)(C)c2nc(-c3ccc(Cl)c(O)c3)c(-c3ccncc3)[nH]2)CC1.Cl | 94 | 10 | 0 |
| N=C(N)NC(=O)Nc1cc(F)c(Cl)c(Br)c1 | 100 | 50 | 0 |
| Cc1ccc(C)c(NC(=O)NCCNc2ccnc(Nc3ccc(F)cc3)n2)c1 | 97 | 5 | 21 |
| COc1ccc2ncc(F)c(CCN3CC[C@@H](CNCc4nc5c(cc4C)SCC(=O)N5)C3)c2n1.Cl | 91 | 42 | 14 |
| Cc1ccc2nc(-c3ccc(C(=O)NCc4ccc(Cl)c(Cl)c4)cc3)[nH]c2c1C | 96 | 26 | 19 |
| C#CCNCc1ccc(-c2cccc(-c3nc4cccc(C)c4[nH]3)c2)cc1.O=C(O)C(F)(F)F | 100 | 32 | 0 |
| Cc1cc(C(=O)NC2CCN(Cc3ccccc3)CC2)ccc1-c1nc2ccc(C(F)(F)F)cc2[nH]1 | 95 | 2 | 19 |
| CCNc1cc(C(=O)N[C@@H](Cc2ccccc2)[C@H](O)CNC2(CC)CCCCC2)cc(N2CCCCS2(=O)=O)c1.Cl | 98 | 98 | 3 |
| CS(=O)(=O)c1ccc(CNCc2ccc(-c3ccc(-c4nc5cc(C(F)(F)F)ccc5[nH]4)s3)cc2)cc1.O=C(O)C(F)(F)F | 100 | 98 | 49 |
| O=C(Nc1ccc(C(F)(F)F)cc1)c1cc(Br)cnc1NCCCn1ccnc1 | 99 | 98 | 32 |
| O=C(O)C(F)(F)F.c1ccc2c(c1)CN(CC1CC1)CC1(CCN(Cc3c[nH]c4cnccc34)CC1)O2 | 100 | 14 | 30 |
| CN1CCN(CCCN(Cc2ccc(-c3cccc(CNCc4ccc5c(c4)OCO5)c3)cc2)C(=O)NCCc2ccccc2)CC1.O=C(O)C(F)(F)F | 98 | 85 | 36 |
| COc1ccc2[nH]c(C)cc(=NN=Cc3cccc(Cl)c3)c2c1 | 100 | 100 | 13 |
| CCCN(CCC)CCCNc1ccc(C(=O)Nc2ccc(C(C)C)cc2)cc1[N+](=O)[O-] | 98 | 38 | 17 |
| CCc1sc(N2CCN(C)CC2)nc1C(=O)Nc1ccc(F)cc1C(F)(F)F.O=C(O)C(F)(F)F | 100 | 98 | 0 |
| O=C(O)C(F)(F)F.O=S(=O)(NCCN1CCCC1)c1ccc(-c2ccccc2CNC2Cc3ccccc3C2)cc1 | 95 | 67 | 19 |
| Cl.O=c1cc(NCCCCNCc2ccc(Br)c(Br)c2)[nH]c2ccccc12 | 98 | 14 | 13 |
| CN(C)CCCN1C(=O)c2[nH]nc(-c3ccc(Cl)cc3O)c2C1c1ccc(Cl)cc1 (stereo not given) | 99 | 15 | 57 |
| CN1CCc2cc(NS(=O)(=O)c3ccc(-c4ccc(Cl)s4)cc3)c(N3CCCCC3)cc2CC1.Cl | 98 | 29 | 14 |
| O=S(=O)(Nc1cccc(F)c1CNCc1ccccn1)c1ccc(Cl)c(Cl)c1 | 92 | 34 | 45 |
| COc1ccc(C2C(C(=O)Nc3ccc(C)c(F)c3)c3cc(OC)c(OC)cc3C(=O)N2C)cc1 (stereo not given) | 81 | 26 | 6 |
| Cc1nc(-c2ccc(C(F)(F)F)cn2)sc1C(=O)N1CCc2cc3nccc(N4CCN5CCC[C@H]5C4)c3cc21.Cl | 100 | 72 | 5 |
| O=S(=O)(Nc1cccc(CCN2CCCCC2CCN2CCCC2)c1)c1ccc(Oc2ccccc2)cc1 (stereo not given) | 94 | 1 | 52 |
